# Laboratory results taken from the supplement of paper PMC11417369.
# ± gives the standard deviation of the averaged measurements. The full ranking holds about 25,000 sequences; the median of “ln(normalized median fluorescence intensity)” is about 10, and the highest 2% start at about 12. For the sample, the highest values were picked, then their nearest neighbours and some sequences at random.
# System: PfAP2-G AP2 domain (GST-tagged)
# Test: gcPBM binding intensity (ln(normalized median fluorescence intensity)); higher = stronger DNA binding
# How it was run: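 After 1 h on an Agilent 4 × 180k array of primer-extended double-stranded 36-bp intergenic genomic probes and negative controls, bound GST-tagged P. falciparum DNA-binding domains were detected with Alexa488 anti-GST antibody and scanned at 488 nm. The domains had been expressed in E. coli, and binding took place in 1× PBS with 1% milk, 0.2 mg/ml BSA, 0.5% salmon testes DNA and 0.03% Triton X-100. Binding intensity is the highest Masliner-normalised natural-log median intensity across replicate spots of either probe orientation.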
row,Sequence,gcPBM binding intensity (ln)
1,AATATTTTTAATTAATGTACATATTTATTATATAAA [XGTACX_site5112],11.2 ± 0.76
2,AAAAAATTAATATTGACACACATTTTTAAGAATAAT [CACACA_site239],10.1 ± 0.16
3,AAAATAATATATGTATGTACATATACACATATAGAA [XGTACX_site2218],11.1 ± 0.59
4,ATTTTGTTCGAAAGGTGTACATATACAAAAATTATG [XGTACX_site957],11.7 ± 1
5,ATACAATAAAGGTGTACACATATATGATGCAAGATG [CACACA_site5897],11.7 ± 0.93
6,TTTATTTTATTTTCATGTACAAAAGGGGAATAATAA [XGTACX_site2704],10.9 ± 0.71
7,TATTAAAAGGTGAGTACACACATATATGTGTATATA [CACACA_site7070],11.4 ± 0.83
8,TATATTTTATATTGGTGTACAATTTTTTTTTTTTTT [XGTACX_site4291],11.4 ± 0.91
9,TATATTTATTATAACACACACATATATATATTATAT [CACACA_site1061],9.905 ± 0.064
10,TTTTGGATGAACAGTACATGCAAAAACAAACTTGTA [TGCATGCA_site16],10.8 ± 0.37
11,TTAAGAATATCTTAGAGTACATTTTATCATCTTAAA [XGTACX_site8298],11 ± 0.68
12,ATATATATATATATATGTACATATGTTAATCTGCAT [XGTACX_site1068],11.2 ± 0.7
13,TAATAATATATTTGTAGTACACAATTTTTTATAACT [XGTACX_site3951],11.6 ± 0.89
14,GAGAAAAGGAAATTCACACATATAAAGAAAGATCTA [CACACA_site5420],9.865 ± 0.064
15,GAACCGTTTTTATGTAGTACATATGTATATATATAT [XGTACX_site1577],11.6 ± 1.1
16,GTATGTATATTTATCTGTACATATTTATGTATTCTT [XGTACX_site2112],11.2 ± 0.64
17,ATGTTTTATAAAAGGCGTACACATATGCTTAAGTAA [XGTACX_site6232],11.8 ± 0.94
18,CAGTTATTTTAATGTGGTACACAATTTTAAAATTAT [XGTACX_site8571],11.5 ± 0.93
19,GGAAAATGAAAACAAGGTACACATAAGAACAAACAA [XGTACX_site1221],11.4 ± 0.87
20,GTTACATACCTATACACACACATATATAAATAAATA [CACACA_site6549],10.2 ± 0.18
21,TCCTAATGCTACCACACACACAAAAACAAATAATAA [CACACA_site2610],10.5 ± 0.57
22,ATACAGATAGGATGCACACATAATTCAAATACAATA [CACACA_site4531],10.2 ± 0.13

row,Sequence,gcPBM binding intensity (ln)
1,ATTTAAATAATATGTACACACATTTAAAAAGTTATA [CACACA_site7347],11.6 ± 0.94
2,TATAGGTATGTATGTACACACAAAAAATGGAATATA [CACACA_site7704],11.4 ± 0.76
3,TTCTATATTATATATGCATGTGTTATTCTTATTTTC [TGCATGCA_site92],9.87 ± 0.057
4,AAAAATAGTATAAGTAGTACAACTGAAAAGTTATGT [XGTACX_site7488],11.6 ± 0.86
5,TATTCAAAGAAAAACTGTACGTGTAGCAAACGTCAT [XGTACX_site7713],11.5 ± 0.83
6,TAAAATTTTGTTTGTTGTACTTATTTTCGTGTCAAC [XGTACX_site8277],11.6 ± 1
7,ATATACTATATTTTAACACACAAAAAAAAAAAATAT [CACACA_site1091],9.985 ± 0.035
8,TAAAAGGATGCATATACACACATATAGATTTATATA [CACACA_site7336],9.915 ± 0.035
9,ATTAAGTTCAAATGTAGTACGTGTAAAAAAAAAAAA [XGTACX_site1578],11.4 ± 0.83
10,AATGAATAAATAAACACACACACATATATAAATATG [CACACA_site6160],10.05 ± 0.014
11,AACATATACACGAACACACACACATATAAATAAATA [CACACA_site6380],10.3 ± 0.37
12,ATATATGTATATTTTTGTACGCATAAATATATTTTT [XGTACX_site827],11.3 ± 0.83
13,TGTTTGATGGTACACGTACACACCTTGCAAATATTT [CACACA_site888],11.8 ± 1.2
14,CTTAGGTGTTCATAGAGTACAAATAAAAAAATAAGA [XGTACX_site2294],11.3 ± 0.95
15,TTATATTTATATTTATGTACATATTTTGTGTGAAAA [XGTACX_site2367],11.4 ± 0.97
16,TTTTGTGGAGGATGGTGTACGGTATTGTATTATTAC [XGTACX_site1942],11.1 ± 0.64
17,TATATACAAATATGTACACACATTACAGATGTACAT [CACACA_site6586],11.8 ± 0.82
18,TTTTAAAGTTGTGAGCTTCATTTTTATTTATATGTA [CACACA_negctrl_site1505],9.87 ± 0.057
19,ATATGTATATATGTATGTACGTACAAATTGTTGTAA [XGTACX_site8832],11.7 ± 0.8
20,AAACGATTACTGTGTACACACATAGTTATAAACATA [CACACA_site5195],11.5 ± 0.72
21,AATAGTTATTCCAGGTGTACATAACATATAATTTAC [XGTACX_site1340],11.5 ± 0.95
22,AAATTTATATATAGTTGTACAAAAATATGTTTCGTA [XGTACX_site4801],11.2 ± 0.57
